High-throughput results: PubChem BioAssay, National Center for Advancing Translational Sciences (NCATS)
Sampled rows, rich in hits. Any-hit rate of the full collection: about 4.6%.
D1 antag = human D1 dopamine receptor antagonism | P21728 | HEK293 TREx D1 cells, calcium flux, dopamine EC80; hits give low values | activity change, negative = inhibition, % at 10 µM | 3.2% of 360,000 active | AID 504652; in the data active = activity change below about -30%
Target sequence (P21728 whole entry, looked up): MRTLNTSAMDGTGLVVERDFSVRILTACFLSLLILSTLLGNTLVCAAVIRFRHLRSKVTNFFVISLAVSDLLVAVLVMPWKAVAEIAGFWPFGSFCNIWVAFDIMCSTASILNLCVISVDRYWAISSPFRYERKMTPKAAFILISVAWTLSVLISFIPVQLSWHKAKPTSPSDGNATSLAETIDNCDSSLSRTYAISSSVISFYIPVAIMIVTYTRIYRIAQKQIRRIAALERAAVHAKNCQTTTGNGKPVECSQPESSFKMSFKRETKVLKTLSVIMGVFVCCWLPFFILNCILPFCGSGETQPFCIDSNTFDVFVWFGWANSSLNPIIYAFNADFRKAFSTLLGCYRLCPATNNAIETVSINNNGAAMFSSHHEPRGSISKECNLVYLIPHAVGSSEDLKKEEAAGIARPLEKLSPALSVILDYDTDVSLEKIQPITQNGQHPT
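Antagonism measured as reduced calcium response to an EC80 dopamine addition following 180 s compound pre-read; cells were inducible HEK293 Trex D1 plated overnight at 30 C, read kinetically at 1 cycle/sec.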
TRHR PAM = allosterically enhances the human TRH receptor. enhancement, % at 2 µM. TRHR cells, fluo-8 calcium fluorescence, EC20 TRH enhancement. 0.66% of 360,000 active. AID 493056; in the data active = enhancement above about 30%
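Enhancer read-out: after compound pinning and an initial kinetic agonist-mode read, an EC20 of TRH (10 nM final) was injected and fluo-8 calcium signal (Ex 480/Em 530) followed at 1 s/cycle for 100 cycles in TRHR-expressing cells.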
TRHR agonist = agonists of human TRH receptor; P34981; TRHR cells, calcium flux fluo-8, FDSS agonist mode; activation, % at 2 µM; 0.18% of 360,000 active; AID 493084
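TRHR-expressing cells loaded with fluo-8 calcium dye; 23 nL library compound pin-transferred, kinetic FDSS fluorescence (Ex 480/Em 530) recorded about 180 s for agonist-induced calcium release, before a 10 nM TRH EC20 addition for potentiator mode.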
D1 PAM = human D1 dopamine receptor positive modulation | HEK293 TREx D1 cells, calcium flux, dopamine EC20 potentiation | P21728 | 0.036% of 360,000 active | potentiation, % at 10 µM; in the data active = potentiation above about 30%
D1 ag = agonists of human D1 dopamine receptor; HEK293 T-REx D1 cells, calcium flux, agonist mode; activation, % at 2 µM; 1% of 360,000 active; AID 504660
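Tetracycline-induced HEK293 TREx D1 cells, force-coupled to calcium signalling, were dye-loaded with a no-wash calcium kit. Compound was pin-added after a 10 s baseline. Fluorescence was read kinetically at 1 cycle/s for 180 s, with calcium rises flagged as agonism.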
Each line names hits and unclear results; the compound was inactive in the other large screens. Cut-off read from the data, not from the text of the source, unless noted: active = activation above about 30%; inactive = the rest.

S=c1[nH]nc(-c2ccncc2)n1/N=C/C=C/c1ccco1	none
CC(C)CC(=O)NC(=S)Nc1ccc(NC(=O)c2ccco2)cc1	D1 antag -36
O=C(NCc1ccccc1Cl)c1ccc(NC(=O)c2nsc3ccccc23)cc1	none
CCOC(=O)c1c(C)[nH]c(C(=O)COC(=O)CN2C(=O)C3CCCCC3C2=O)c1C (centres undefined)	TRHR PAM 31.3
CC1c2[nH]c3ccccc3c2CCN1C(=O)Nc1ccccc1 (centres undefined)	D1 antag -36
Cc1cc2c(s1)c1cnn(Cc3ccc(S(C)(=O)=O)cc3)c(=O)c1n2C	none
O=C(O)C(Cc1ccccc1)n1cccc1 (centres undefined)	D1 antag -42
Cc1nc2ccc([N+](=O)[O-])cc2c(=O)n1Cc1cccc(Br)c1	none
O=C(CCCSc1nnnn1-c1cccc2ccccc12)c1ccc(F)cc1	D1 antag -47, D1 ag 62
COc1cc(N2N=C(c3ccccc3)CC2c2ccccc2)c(C=O)cc1C=O (centres undefined)	none
O=C(Cn1nnc(-c2ccccc2Cl)n1)Nc1ccc(Br)cc1	none
CS(=O)(=O)N(Cc1ccc(Cl)cc1)c1ccc(C(=O)NCCC2=CCCCC2)cc1	none
O=C(O)c1ccc(NC(=O)c2cccc(N3C(=O)C4C5CCC(C5)C4C3=O)c2)cc1 (centres undefined)	none
O=C(Nc1ccc(Cl)c(C(F)(F)F)c1)c1ccco1	none
CC(=O)c1cccc(NC(=O)CN2C(=O)CC(c3ccc(C)cc3C)=Nc3ccccc32)c1	none
CCC1=C(c2ccc(C)cc2)S(=O)(=O)N=C1N1CCC(C(=O)NCCc2ccc(Cl)cc2)CC1	none
Nc1ccc(-c2cc(-c3ccc(N)cc3)nc(-c3ccccc3)n2)cc1	none
Nc1c(C(=O)C2CC2)sc2nc(-c3cccs3)cc(C(F)(F)F)c12	TRHR agonist 52.9, D1 ag 173.5
Cc1ccc(S(=O)(=O)NCCCCCC(=O)NC(C)(C)CO)cc1	none
O=C(COC(=O)c1ccccc1Cl)Nc1nccs1	D1 ag 45
CCc1ccccc1NC(=O)c1ccc2c(O)c(S(=O)(=O)c3ccc(OC)cc3)c(=O)[nH]c2c1	none
COC(=O)CC(=O)CSc1nc2cc(C(=O)NC(C)C)ccc2c(=O)n1CCc1ccccc1	none
CCc1ccc(NC(=S)NC2CC3CCC(C2)N3Cc2ccco2)cc1 (centres undefined)	D1 antag -76.7
NC(=S)NNC(=O)C12CC3CC(CC(C3)C1)C2	TRHR agonist 32, D1 ag 185
CCCOc1ccc(CNC(=O)c2[nH]c3cc(OC)ccc3c2Sc2ccccc2)cc1	none
O=[N+]([O-])c1cccc(NC(=S)Nc2nc(-c3ccc(Cl)cc3Cl)cs2)c1	D1 antag -30.8
CCCN(CCC)CCNS(=O)(=O)c1ccc2c(c1)oc(=O)n2C	none
Cc1ccc(NC(=O)CSCC(=O)Nc2ccc(N3CCOCC3)cc2N2CCOCC2)cc1	none
O=S(=O)(N1CCCCC1)N1CCN(CC(O)COc2ccc3cc(Br)ccc3c2)CC1 (centres undefined)	none
COc1cccc(Cn2c(=O)n(CC3CCC(C(=O)NC(C)C)CC3)c(=O)c3sccc32)c1 (centres undefined)	none
COc1cc(NC(=O)c2nnn(CC(=O)Nc3ccccc3)c2N)cc(OC)c1	none
Cc1c2cnn(CC(=O)NCCc3ccccc3)c(=O)c2c(C)n1Cc1ccccc1	none
COc1cc(CN2CCN(C(O)(c3ccccc3)c3ccccc3)CC2)cc(OC)c1OC	D1 antag -66.7
CCN(c1ccc(C)cc1C)S(=O)(=O)c1nnc(NC(=O)CC(C)C)s1	none
CCN1CCN(CCOc2ccccc2OCc2ccccc2)CC1	D1 antag -32
CCCCN1C2CCCC1CC(NC(=O)C1CCCCC1)C2 (centres undefined)	D1 antag -54.7
O=C(CNC(=O)c1ccccc1)NCCc1ccc(O)c(O)c1	D1 antag -39
c1ccc(-c2cnn3c(-c4ccccc4)c(-c4ccccc4)nc3n2)cc1	D1 antag -48, TRHR agonist 173, D1 ag 475
O=C(COC(=O)C1CCCCC1)Nc1ccc(N2CCCCC2)cc1	D1 antag -30.2
Cc1ccc(NC(=O)Cn2nnc(-c3nc(-c4ccncc4)no3)c2N)cc1	none
Cc1ccc(-c2c(C(=O)N/N=C/c3ccsc3)nnn2-c2nonc2N)cc1	D1 ag 148
